Assay [1] is described as follows: E. coli DRC41 culture turbidity changes, primary screen, E. coli filamentation inducer project, strain DRC41, OD650, 48 h (AID 1152).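 Note: E. coli MC1000 strain DRC41 lacking acrAB efflux pump and sulA.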 The conditions noted are these: E. coli DRC41 (acrAB sulA), higher = more signal, called active from +8 up or from −8 down.
The nature of assay [2]: small-molecule binders of probe aLefty1, primary screen, biochemical, small-molecule microarray, 635/667 nm fluorescence (AID 1153).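 Note: score merges spot fluorescence with signal-to-noise ratio from the scanned slide images.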 The conditions noted are these: higher = more signal.
The nature of assay [3]: PSAC antagonists in infected red cells, primary screen, cell-based, P. falciparum Indochina, OD700, 1 h (AID 1154). The conditions noted are these: P. falciparum Indochina infected RBC osmotic lysis, higher = more signal, called active from +8 up or from −8 down.
A short description of assay [4]: PSAC antagonists in infected red cells, primary screen, cell-based, P. falciparum Indochina, OD700, 2 h (AID 1155).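 Note: lysis reports solute entry through the parasite surface anion channel PSAC; channel blockers reduce lysis of infected cells.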 The conditions noted are these: P. falciparum Indochina infected erythrocytes, osmotic lysis OD700; higher = more signal, called active from +8 up or from −8 down.
Assay [5] can be described thus: osmotic lysis modulators in infected erythrocytes, primary screen, PSAC antagonist project, cell-based, P. falciparum Indochina, OD700, 3 h (AID 1156). The conditions noted are these: higher = more signal, called active from +8 up or from −8 down.
A short description of assay [6]: PSAC antagonists in infected red cells, primary screen, cell-based, P. falciparum Indochina, OD700, 18 h (AID 1157). The conditions noted are these: P. falciparum Indochina infected erythrocytes, osmotic lysis OD700, 18 h; higher = more signal, called active from +8 up or from −8 down.
Assay [7] is described as follows: modulators of S6 phosphorylation in cells, primary screen, cell-based, A549, cytoblot, luminescence, serum-stimulated (AID 1158).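 Note: serum-stimulated A549 lung adenocarcinoma cells; signal is phosphorylated S6 detected by cytoblot immunostaining with HRP secondary.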 The conditions noted are these: A549 phospho-S6 cytoblot, 5 h, higher = more signal.
The target in assay [8] is NADPH oxidase 2 (Homo sapiens) (UniProt P04839). As to the kind of experiment: NOX2-dependent H2O2 signal modulators, primary screen, NOX inhibitor project, cell-based, HEK293-NOX2, PMA-stimulated, Amplex Red fluorescence (AID 1159). Note: test concentration not given here. The conditions noted are these: 45 min, higher = more signal, called active from +8 up or from −8 down.
Chain of NADPH oxidase 2 (Homo sapiens) (P04839 whole entry, looked up): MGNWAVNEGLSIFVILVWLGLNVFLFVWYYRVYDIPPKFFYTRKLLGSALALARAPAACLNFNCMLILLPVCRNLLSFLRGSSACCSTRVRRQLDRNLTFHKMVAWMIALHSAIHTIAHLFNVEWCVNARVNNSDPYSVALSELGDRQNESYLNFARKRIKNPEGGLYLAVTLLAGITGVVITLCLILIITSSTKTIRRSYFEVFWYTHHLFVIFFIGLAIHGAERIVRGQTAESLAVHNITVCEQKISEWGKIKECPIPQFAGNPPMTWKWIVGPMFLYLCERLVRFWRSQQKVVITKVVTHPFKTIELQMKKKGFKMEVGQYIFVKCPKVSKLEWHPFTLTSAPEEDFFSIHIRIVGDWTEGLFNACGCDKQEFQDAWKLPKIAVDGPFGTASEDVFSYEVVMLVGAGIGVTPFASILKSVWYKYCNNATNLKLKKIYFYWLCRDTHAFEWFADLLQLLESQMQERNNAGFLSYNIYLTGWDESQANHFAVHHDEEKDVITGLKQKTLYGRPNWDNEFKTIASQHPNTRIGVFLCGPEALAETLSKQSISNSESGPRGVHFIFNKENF
In assay [9] the target is NADPH oxidase 4 (Homo sapiens) (UniProt Q9NPH5). As to the kind of experiment: NOX4-dependent H2O2 signal modulators, primary screen, NOX inhibitor project, cell-based, HEK293-NOX4, tetracycline-induced, Amplex Red fluorescence (AID 1160). The conditions noted are these: 45 min, higher = more signal, called active from +8 up or from −8 down.
Chain of NADPH oxidase 4 (Homo sapiens) (Q9NPH5 whole entry, looked up): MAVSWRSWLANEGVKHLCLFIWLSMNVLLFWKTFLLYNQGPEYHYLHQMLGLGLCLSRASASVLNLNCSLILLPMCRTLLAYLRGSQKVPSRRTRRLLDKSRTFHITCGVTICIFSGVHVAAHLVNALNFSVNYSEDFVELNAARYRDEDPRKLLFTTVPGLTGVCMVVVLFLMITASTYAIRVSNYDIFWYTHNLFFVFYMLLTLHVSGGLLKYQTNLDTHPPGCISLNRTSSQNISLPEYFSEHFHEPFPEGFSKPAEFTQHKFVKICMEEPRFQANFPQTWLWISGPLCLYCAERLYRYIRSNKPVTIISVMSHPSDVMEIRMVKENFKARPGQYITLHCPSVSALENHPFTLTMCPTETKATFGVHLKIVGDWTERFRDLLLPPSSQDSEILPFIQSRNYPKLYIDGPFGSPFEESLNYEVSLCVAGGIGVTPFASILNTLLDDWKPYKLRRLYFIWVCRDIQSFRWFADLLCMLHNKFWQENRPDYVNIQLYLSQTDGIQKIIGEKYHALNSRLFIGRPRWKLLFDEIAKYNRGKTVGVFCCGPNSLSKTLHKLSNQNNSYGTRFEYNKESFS
In assay [10] the target is NADPH oxidase 5 (Homo sapiens) (UniProt Q96PH1). As to the kind of experiment: NOX5-dependent H2O2 signal modulators, primary screen, NOX inhibitor project, cell-based, HEK293-NOX5, Amplex Red fluorescence (AID 1161). The conditions noted are these: HEK293-NOX5, ionomycin, 45 min, higher = more signal.
Chain of NADPH oxidase 5 (Homo sapiens) (Q96PH1 whole entry, looked up): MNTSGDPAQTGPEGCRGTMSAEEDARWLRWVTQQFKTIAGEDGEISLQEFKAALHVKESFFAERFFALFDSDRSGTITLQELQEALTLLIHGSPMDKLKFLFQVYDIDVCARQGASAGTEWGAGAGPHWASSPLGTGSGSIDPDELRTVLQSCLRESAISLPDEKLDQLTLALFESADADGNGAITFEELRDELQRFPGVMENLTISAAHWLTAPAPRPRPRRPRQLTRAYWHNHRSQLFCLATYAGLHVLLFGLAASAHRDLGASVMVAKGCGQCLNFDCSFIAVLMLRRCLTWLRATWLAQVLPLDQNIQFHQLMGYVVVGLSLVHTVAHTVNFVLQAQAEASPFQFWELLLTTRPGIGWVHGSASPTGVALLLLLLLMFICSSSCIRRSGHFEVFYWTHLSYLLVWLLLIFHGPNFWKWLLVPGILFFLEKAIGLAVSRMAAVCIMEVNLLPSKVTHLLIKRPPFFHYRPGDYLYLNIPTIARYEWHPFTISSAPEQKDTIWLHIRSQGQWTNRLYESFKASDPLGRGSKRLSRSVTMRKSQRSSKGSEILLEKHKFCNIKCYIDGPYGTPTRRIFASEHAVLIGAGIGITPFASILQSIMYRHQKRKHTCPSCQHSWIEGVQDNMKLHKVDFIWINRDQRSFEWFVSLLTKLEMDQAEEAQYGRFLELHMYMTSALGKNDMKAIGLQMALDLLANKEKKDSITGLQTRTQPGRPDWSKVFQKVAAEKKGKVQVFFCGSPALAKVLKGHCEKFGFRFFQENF
Assay [11] can be described thus: A549 cell viability effects, profiling panel, calcein-AM fluorescence, 48 h, basal (AID 1162). Note: test concentration not given here. The conditions noted are these: higher = more signal.
Assay [12] can be described thus: adipocyte viability effects, profiling panel, cell-based, 3T3-L1 adipocytes, calcein-AM fluorescence, 48 h, basal (AID 1163). Note: test concentration not given here. The conditions noted are these: 3T3-L1 adipocytes viability, higher = more signal.
Assay [13] in a line: HepG2 cell viability effects, profiling panel, calcein-AM fluorescence, 48 h, basal (AID 1164). Note: test concentration not given here. The conditions noted are these: higher = more signal.
Assay [14] in a line: MM1S cell viability effects, profiling panel, calcein-AM fluorescence, 48 h, basal (AID 1165).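 Note: viability of MM1S multiple myeloma cells under basal unstimulated conditions; test concentration not given here.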 The conditions noted are these: higher = more signal.
A short description of assay [15]: basal RPMI8226 viability, no added stimulus, profiling panel, cell-based, calcein-AM fluorescence, 48 h, PK04 Diversity Set (AID 1166).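 Note: cells grown under basal conditions without added stimulus; test concentration not given here.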 The conditions noted are these: RPMI8226 myeloma viability, higher = more signal.
The nature of assay [16]: basal HepG2 mitochondrial membrane potential changes, profiling panel, cell-based, JC-1 fluorescence, 24 h, 100 nL compound (AID 1167). Note: test concentration not given here. The conditions noted are these: higher = more signal.
Assay [17] can be described thus: basal 3T3-L1 adipocyte mitochondrial potential changes, profiling panel, cell-based, JC-1 fluorescence, 3T3-L1 adipocytes, 24 h, 100 nL compound (AID 1168). Note: test concentration not given here. The conditions noted are these: JC-1 mitochondrial fluorescence, higher = more signal, called active from +8 up or from −8 down.
A short description of assay [18]: basal RPMI8226 mitochondrial membrane potential changes, profiling panel, cell-based, JC-1 fluorescence, 24 h, 100 nL compound (AID 1169). Note: test concentration not given here. The conditions noted are these: RPMI8226 myeloma, JC-1 mitochondrial potential fluorescence, higher = more signal.
Assay [19] can be described thus: basal MM1S mitochondrial membrane potential changes, profiling panel, cell-based, JC-1 fluorescence, 24 h, 100 nL compound (AID 1170). Note: test concentration not given here. The conditions noted are these: higher = more signal.
Assay [20] in a line: A549 lung cancer cell viability effects, profiling panel, resazurin fluorescence, 24 h, PK04 Diversity Set (AID 1171). Note: test concentration not given here. The conditions noted are these: higher = more signal, called active from +8 up or from −8 down. On the technique in general: Resazurin is reduced to fluorescent resorufin, in cell work by metabolically active cells.

The source of these data is PubChem BioAssay.

Each structure is given as a SMILES string. Active and inactive are the calls of the source.

Turning to `CC(=O)NCCCC[C@@H]1NC(=O)[C@@H]2C[C@H](C(=O)NCCCCN(C)C)[C@H](c3ccc(O)cc3)N2C1=O`, the z-score in assay [1] is 1.62 (inactive); in assay [3], 0.453 (inactive); in assay [4] it was -0.233 (inactive); in assay [5] it was 1.13 (inactive); in [6] it was 0.153 (inactive); in [7] it was -0.051. Further, the z-score in assay [8] is 0.0273 (inactive); in [9] it was 0.192 (inactive); in [10] it was 0.546; in assay [11], 1.42; in assay [12] it was -0.582; in assay [13] it was 0.374. For the same compound, the z-score was 0.213 in assay [14]; 0.93 in [15]; 0.709 in [16]; 1.05 (inactive) in assay [17]; -0.293 in [18]; -0.504 in [19]. In addition, the z-score in assay [20] is 0.854 (inactive). In assay [2], this compound registered a composite z-score of -0.29.

For the compound `COC(=O)C[C@@H]1C[C@H](C)[C@]2(O1)C(=O)N(Cc1ccccc1)c1ccc(NC(C)=O)cc12`, the z-score in assay [1] was 0.442 (inactive); in [3], 1.66 (inactive); in [4] it was -0.0327 (inactive); in assay [5], 0.962 (inactive); in assay [6], 0.0822 (inactive); in [7], 0.525. Moreover, the z-score in assay [8] was 0.627 (inactive); in [9], -1.06 (inactive); in assay [10] it was 2.27; in assay [11], -0.0958; in assay [12], 0.663; in [13] it was -0.258. Further, the z-score is 0.186 in assay [14]; -0.804 in assay [15]; -0.0913 in [16]; -0.551 (inactive) in assay [17]; -0.183 in [18]; 0.229 in [19]. For the same compound, the z-score in assay [20] was -0.982 (inactive). In assay [2], the composite z-score is -0.193.

On to `COCCOC(=O)N1C(=O)[C@@]2(c3cc(C#CC4(O)CCCCCC4)ccc31)[C@H](C(=O)N1CCCCCCC1)[C@H]1C(=O)O[C@H](c3ccccc3)[C@H](c3ccccc3)N1[C@@H]2c1ccccc1OCCO`, for which the z-score was 0.139 (inactive) in [1]; 1.04 (inactive) in assay [3]; 1.53 (inactive) in [4]; 1.05 (inactive) in [5]; 1.07 (inactive) in [6]; 0.535 in assay [7]. The z-score in assay [8] was 0.528 (inactive); in [9] it was -0.409 (inactive); in assay [10], 1.29; in assay [11] it was 0.424; in assay [12], 1.64; in assay [13] it was 0.504. For the same compound, the z-score was -0.658 in [14]; -1.87 in assay [15]; -0.679 in assay [16]; 0.656 (inactive) in assay [17]; -0.658 in [18]; -0.987 in assay [19]. In addition, the z-score in assay [20] is -1.1 (inactive). In addition, the composite z-score in [2] stood at 2.53.

On to `O=C1C2C=CC(C(O)c3cccs3)N(Nc3ccccc3F)C2C(=O)N1c1ccccc1` (stereo not given), for which the z-score was 0.386 (inactive) in assay [1]; 1.35 (inactive) in assay [3]; -0.506 (inactive) in assay [4]; -1.27 (inactive) in assay [5]; -1.23 (inactive) in assay [6]; 0.224 in [7]. Besides, the z-score is -0.932 (inactive) in assay [8]; -3.7 (inactive) in assay [9]; -1.78 in [10]; -0.543 in assay [11]; 0.289 in assay [12]; -0.901 in assay [13]. In addition, the z-score in [14] is 0.46; in assay [15], 0.167; in assay [16] it was -0.686; in [17], 0.321 (inactive); in [18], 0.635; in assay [19], -0.947. In [20], the z-score was 0.433 (inactive). In addition, the composite z-score in [2] was 0.248.

As for `COCCOC(=O)N1C(=O)[C@@]2(c3cc(C#CCNC(N)=O)ccc31)[C@H](C(=O)N1CCc3cc(OC)c(OC)cc3C1)[C@H]1C(=O)O[C@H](c3ccccc3)[C@H](c3ccccc3)N1[C@@H]2c1ccc(OCCO)cc1`, the z-score is 1.3 (inactive) in [1]; 3.93 (inactive) in assay [3]; 1.37 (inactive) in assay [4]; 0.695 (inactive) in assay [5]; 0.778 (inactive) in assay [6]; 0.412 in [7]. Moreover, the z-score was 0.825 (inactive) in assay [8]; 0.869 (inactive) in assay [9]; -0.0832 in assay [10]; -0.21 in [11]; 0.743 in [12]; -0.0192 in assay [13]. For the same compound, the z-score was 0.128 in assay [14]; 0.115 in assay [15]; -0.691 in assay [16]; 1.66 (inactive) in [17]; -0.468 in [18]; -0.864 in assay [19]. In [20], the z-score was 0.0245 (inactive). This compound also returned a composite z-score in assay [2] of -0.361.

Turning to `C=CCOC(=O)[C@H]1[C@@H]2C(=O)O[C@@H](c3ccccc3)[C@@H](c3ccccc3)N2[C@@H](c2ccc(OCCOC(=O)[C@@H]3C[C@@H]4C(=O)N5CCC[C@H]5C(=O)N4[C@@H]3c3ccc(O)cc3)cc2)[C@]12C(=O)Nc1ccccc12`, the z-score in assay [1] was 0.891 (inactive); in assay [3], 2.72 (inactive); in [4], 1.04 (inactive); in [5] it was 2.96 (inactive); in assay [6] it was 0.668 (inactive); in [7] it was 0.193. In addition, the z-score in assay [8] was 1.64 (inactive); in [9], 1.21 (inactive); in assay [10], 1.57; in [11], 0.924; in assay [12], 0.038; in assay [13], -0.139. Besides, the z-score was 0.603 in assay [14]; 0.876 in assay [15]; -1.42 in [16]; 1.74 (inactive) in assay [17]; -0.212 in [18]; -0.786 in [19]. The z-score in assay [20] is 0.362 (inactive). The compound also showed a composite z-score in [2] of 0.137.

As to `COc1cc(CO)ccc1OC(C)=O`, the z-score was 1.48 (inactive) in assay [1]; -0.92 (inactive) in assay [3]; -1.73 (inactive) in [4]; -0.798 (inactive) in assay [5]; -2.47 (inactive) in assay [6]; 1.03 in [7]. The z-score in [8] was -4.55 (inactive); in assay [9] it was -1.36 (inactive); in [10], -0.667; in assay [11] it was 0.653; in [12], 0.584; in assay [13], 1.04. The z-score in assay [14] was 1.12; in assay [15], 1.19; in assay [16] it was 0.302; in [17], 0.791 (inactive); in assay [18], 0.41; in assay [19], 0.433. In addition, the z-score in assay [20] was -1.08 (inactive). This compound yielded a composite z-score in [2] of -0.157.

`O=C1C[C@@](C(=O)NC2CC2)(c2ccc([N+](=O)[O-])cc2)[C@@H](c2ccc(CO)cc2)N1CC12CC3CC(CC(C3)C1)C2`: the z-score in assay [1] is 0.904 (inactive); in assay [3], 2.28 (inactive); in [4] it was -0.135 (inactive); in [5], 0.678 (inactive); in assay [6], -0.83 (inactive); in assay [7], 0.392. Also, the z-score in assay [8] was 0.987 (inactive); in [9], -2.19 (inactive); in assay [10] it was -2.35; in assay [11], -1.14; in assay [12], 0.781; in assay [13] it was -1.94. For the same compound, the z-score in assay [14] was -2.07; in assay [15], -3.09; in [16], -0.881; in [17], -0.199 (inactive); in [18] it was -0.507; in assay [19] it was -0.214. Moreover, in assay [20], the z-score is -1.45 (inactive). This compound came in with a composite z-score in [2] of 0.0861.
